Sm TGR inh: inhibitors of Schistosoma mansoni thioredoxin glutathione reductase; Q962Y6; purified TGR, DTNB reduction, TNB absorbance 405 nm; Potency, µM (highest dose often 114 µM), without a hit: at the top dose activity change, negative = inhibition, most hits filed as inhibitors; 3% of 360,000 active; AID 485364; also: potency is read from the fitted curve at half-maximal effect; % is scaled to controls: 0 for no effect and ±100 for the full control effect; nearly all actives have a fitted effect of over 60% in size
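TGR 20 nM + NADPH 100 uM (dispensed conc.), cpd preinc 15 min RT; start with NADPH (500 uM addition) then DTNB (15 mM addition). Kinetic TNB absorbance, 405 nm filter. Four-parameter Hill fit across titration.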
Pf growth 96h: P. falciparum growth inhibition at 96 hours; P. falciparum luciferase reporter growth, 96 h; Potency, µM (top dose mostly 28.7 µM), for inactives: top-dose activity change, negative = inhibition, most hits filed as inhibitors; 6.9% of 320,000 active; AID 504834; also: potency is read from the fitted curve at half-maximal effect; % is scaled to controls: 0 for no effect and ±100 for the full control effect
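96 h incubation, 37 C, 5% CO2, of luciferase-reporter P. falciparum-infected RBCs (2% hematocrit, 0.05% parasitemia final) with test compounds; endpoint luminescence.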
NS1 function inh: influenza NS1 inhibition; Potency, µM (highest dose often 46.1 µM), for inactives: at the highest dose activity, positive = more growth; 0.4% of 270,000 active; AID 2326; calls by dose curve; also: potency is read from the fitted curve at half-maximal effect; actives are rising curves; nearly all actives have a fitted effect of over 50% in size
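Compounds were scored for reversing the slow growth caused by influenza A NS1 in S. cerevisiae, measured by optical density at 600 nm. Assay medium contained 2% galactose at pH 6.0; NS1-free yeast of the same strain were the positive control.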
Pf growth 48h: P. falciparum growth inhibition at 48 hours (one generation); Potency, µM (series often up to 28.7 µM), inactives show at the top dose activity change, negative = inhibition, actives largely listed as inhibitors; AID 504832; 5.9% of 310,000 active; P. falciparum luciferase growth in erythrocytes, 48 h; also: potency is read from the fitted curve at half-maximal effect; % is scaled to controls: 0 for no effect and ±100 for the full control effect
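Firefly luciferase activity from engineered P. falciparum reports growth; inhibitors lower the luminescent signal. Cultures contained 2% hematocrit erythrocytes at 0.1% final parasitemia.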
AMA1-RON2 inh: disrupts binding of P. falciparum AMA1 to RON2. AID 720542. 0.2% of 360,000 active. Potency, µM (series often up to 58.2 µM), for inactives: at the highest dose activity change, negative = inhibition, actives largely listed as inhibitors. AlphaScreen AMA1-biotinylated RON2 peptide binding;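 also: potency is read from the fitted curve at half-maximal effect; 0% = vehicle wells and -100% = peptide control; nearly all actives have a fitted effect of over 45% in size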
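AMA1 (3D7) with his tag at 25 nM final met compounds first, then biotinylated RON2 peptide at 25 nM; detection used donor plus acceptor beads, 10 µg/mL apiece, read by AlphaScreen after 30 min at room temperature.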
Flu NS1 inh: influenza NS1 function inhibition validation; shares compounds with NS1 function inh; influenza NS1 function cell assay, 15-point titration; activity change, negative = inhibition, % at 32.9 µM; 1,400 tested, under 10 active; AID 492980; calls by dose curve; also: 0% is about no effect
PR8 titer: reduces influenza A/PR/8/34 replication in MDCK cells. shares compounds with NS1 function inh. MDCK infected influenza A/PR/8/34, virus titer TCID50; active compounds read low. virus titer (log TCID50), log10 TCID50 at 5 µM. 30% of 95 active. AID 504647; call rule not given here
* marks the source's active call; other numbers are inactive results; ? = inconclusive; . = no result given; [ ] = another dose, or the depositor's remark. Hits are enriched below; roughly 11% of the tested compounds scored in any of these assays. Unless noted, calls follow the shape of the dose curve; as a rule, active = well fitted curve in the direction sought with a large enough effect; inconclusive = small, poorly fitted or top-dose-only effect, or another doubt; inactive = no such curve, though single readings can be large; an effect the other way counts as inactive or inconclusive.

SMILES	Sm TGR inh	Pf growth 96h	NS1 function inh	Pf growth 48h	AMA1-RON2 inh	Flu NS1 inh	others
O=C(Nc1cc(C(F)(F)F)ccc1Cl)c1cc(-c2ccc3c(c2)OCCO3)on1	-6%	.	.	.	.	.
COCCN(C(=O)CCCc1nc2ccccc2s1)c1c(N)n(CC(C)C)c(=O)[nH]c1=O	-18%	-5%	.	7%	1%	.
COc1cccc(CN2CC(O)=C(c3nc(-c4ccc(Cl)cc4)cs3)C2=N)c1	-3%	4%	5µM*	2%	-4%	7
O=C(COC(=O)COc1cccc(F)c1)Nc1nc2ccccc2s1	.	.	.	.	6%	.
O=C(CCN1C(=O)C2CC=C(Cl)CC2C1=O)Nc1ccccc1O (stereo not given)	0%	1µM*	?	-6%	-7%	9
CCc1nn(CC(=O)N2CCN(c3cccc(C)c3C)CC2)c(=O)c2cc3sccc3n12	-2%	.	.	.	.	.
CC(=O)Nc1ccc(NC(=O)CCCCCN2C(=O)c3ccccc3C2=O)cc1	-2%	-12%	12%	.	2%	.
CCCCc1ccc(NC(=O)CSC2=C(C#N)C(c3ccco3)C3=C(CCCC3=O)N2)cc1 (stereo not given)	-30%	?	20µM*	1.9µM*	3%	?
COc1ccc(S(=O)(=O)N2CCOCC2)cc1NC(=O)CSc1ccccc1	-1%	9%	7%	-6%	21%	.
C#CCOc1ccc(/C=C2/C(=O)N(c3cccc(C(=O)O)c3)N=C2C)cc1OC	-18%	5%	11µM*	5%	-12%	?
COc1ccc(-n2ncc3c(NCc4ccc5c(c4)OCO5)ncnc32)cc1	7%	67%	5%	99%	-13%	.
CCOC(=O)c1[nH]c(C)c(C(=O)OCC(=O)N2CCc3ccccc32)c1C	-9%	?	0%	.	0%	.
COc1ccccc1-c1cnnc(N/N=C/c2ccc(-c3cccc(Br)c3)o2)n1	-19%	?	13%	9%	47%	.
CCc1ccc(OCC(=O)Nc2cc(-c3ccc(C)cc3)no2)cc1	-4%	.	.	.	.	.
CCCn1c(=O)c2ccccc2n2c(SCC(N)=O)nnc12	8%	28%	-6%	10%	-11%	.
Cc1ccccc1N=C1SC(CC(=O)Nc2ccc3ccccc3c2)C(=O)N1Cc1ccccn1 (stereo not given)	3%	3.7µM*	14µM*	1.2µM*	-1%	-13
COC(=O)c1ccc([C@@H]2Nc3c(cccc3C(F)(F)F)[C@@H]3C=CC[C@@H]32)cc1	2%	.	.	.	.	.
C[C@@H](NC(=O)CN(c1ccccc1)S(=O)(=O)N(C)C)c1ccccc1	-1%	.	.	.	.	.
CCOC(=O)C1CCCN(C(=O)c2cccc(S(=O)(=O)N3CCCC3)c2)C1 (stereo not given)	9%	?	.	?	61%	.
COc1ccc(-n2cc(C(=O)Nc3cc([N+](=O)[O-])ccc3OC)c3ccccc3c2=O)cc1	-4%	?	22µM*	-28%	-3%	9
CCCCn1nnnc1C(c1ccccc1)N1CCN(c2ncccc2C(F)(F)F)CC1 (stereo not given)	.	.	.	.	8%	.
CCN(CC)C(=O)c1sc2c(c1C)c(=O)n(Cc1ccccc1)c(=O)n2Cc1c(C)cc(C)cc1C	6%	.	.	.	.	.
CCOC(=O)CSc1nc2ccc(N3CCOCC3)cc2c(=O)n1Cc1ccccc1	6%	?	1µM*	.	77%	5
Cc1ncc([N+](=O)[O-])n1CCOC(=O)Nc1ccc(Cl)c(Cl)c1	3%	-4%	?	?	2%	-1
O=C(COc1ccc2c(c1)oc(=O)c1ccccc12)NC(Cc1ccc(Cl)cc1)C(=O)O (stereo not given)	-18%	25%	11µM*	42%	-9%	22
SMILES	Sm TGR inh	Pf growth 96h	NS1 function inh	Pf growth 48h	AMA1-RON2 inh	Flu NS1 inh	others
CCN(CC)S(=O)(=O)c1ccc(NCC2COc3ccccc3O2)c([N+](=O)[O-])c1 (stereo not given)	-2%	?	12%	?	-21%	.
O=C(Cc1ccc(S(=O)(=O)N2CCOCC2)s1)Oc1ccc(F)cc1	12%	58%	.	3%	24%	.
O=C(CNC(=O)C(c1ccccc1)c1ccccc1)N/N=C\c1ccc(C(=O)O)cc1	-9%	2%	?	-2%	-3%	8
Cc1cc(C)cc(N(C(=O)CNS(=O)(=O)c2ccccc2)C(C(=O)NCc2ccccc2)c2ccc(C)o2)c1 (stereo not given)	-1%	38%	10µM*	?	-28%	-1
CN(CC1CCN(CCc2cccc(C(F)(F)F)c2)CC1)C(=O)c1ccccc1	-32%	?	10%	5%	0%	.
CC1CCN(C(=O)c2ccc3c(c2)N(Cc2ccccc2F)C(=O)c2ccccc2S3(=O)=O)CC1	4%	.	.	.	.	.
COc1ccc(S(=O)(=O)NCc2cccnc2)cc1NC(=O)c1ccccc1	-1%	-23%	9%	2%	10%	.
CC(C)CC(=O)Nc1sc2c(c1C#N)CC(C)(C)NC2(C)C	13%	?	10µM*	0%	-3%	-1
CC(C)[C@@]1(NC(=O)[C@@H]2C[C@@H]3c4cccc5[nH]cc(c45)C[C@H]3N(C)C2)O[C@@]2(O)C3CCCN3C(=O)[C@H](Cc3ccccc3)N2C1=O (stereo not given in full)	.	.	5.6µM*	.	.	?
CSC1=NCCN1C(=O)c1ccc2c(c1)OCO2	3%	?	?	?	-9%	0
COc1ccc(C2=Nc3cccc4cccc(c34)N2)cc1	50µM*	?	3.5µM*	0%	-4%	-4
COc1ccc(CCN(Cc2nc3ccccc3c(=O)[nH]2)C(=O)c2ccco2)cc1OC	3%	125%	8.9µM*	?	4%	11
CC1(C)C(=O)Nc2ccccc2N1C(=O)COC(=O)c1ccc(NC(N)=O)cc1	5%	?	.	?	-13%	.
O=C(NCc1ccc2c(c1)OCO2)C12CN(Cc3ccccc3)CC1C(c1cccc([N+](=O)[O-])c1)=NO2 (stereo not given)	-4%	?	13µM*	9.3µM*	0%	-11
CCN(CC)C(=O)c1sc2nc(-c3cccs3)cc(-c3ccc(Cl)cc3)c2c1N	10%	7.4µM*	4.5µM*	?	21%	?
CCn1c2ccccc2c2cc(NC(=O)COC(=O)c3cccc(S(=O)(=O)NC)c3)ccc21	3%	52%	10µM*	31%	-2%	2	PR8 titer=7.3*
COc1ccc(C)cc1NC(=O)C1CCN(S(=O)(=O)Cc2ccccc2)CC1	-16%	.	.	.	.	.
CCCc1nc2ccccc2n2cc3c(=O)n(C)c(=O)n(C)c3c12	.	.	8%	.	.	.
O=C1CCC/C(=N/NC(=O)c2ccc(CN3c4cccc5cccc(c45)S3(=O)=O)cc2)C1	-4%	?	14µM*	-13%	57%	11

Screening results deposited in PubChem BioAssay by National Center for Advancing Translational Sciences (NCATS).
